Screening data (PubChem BioAssay)
Shown are actives, neighbours in structure and some others; about 8% of the full set was active somewhere.
LASV entry inh: blocks Lassa virus binding to or entry into cells. 300,000 compounds, 1.2% hits. Potency, µM (series often up to 37.9 µM), for inactives: top-dose activity change, negative = inhibition, most hits filed as inhibitors. Lassa virus pseudotype entry inhibition, cell reporter; calls by dose curve; tested in HEK293 cells; also: potency is read from the fitted curve at half-maximal effect; % is scaled to controls: 0 for no effect and ±100 for the full control effect; nearly all actives have a fitted effect of over 50% in size
HCMV inh: human cytomegalovirus inhibition. HFF cells, HCMV-luciferase reporter, 72 h; stronger effect = lower value. activity change, negative = inhibition, % at 57.5 µM. AID 1259415. 410,000 compounds, 4.5% hits; in the data active = activity change below about -60%; inconclusive = no clear call, values can overlap the other calls; inactive = above about -39%; also: % is scaled to controls: 0 for no effect and ±100 for the full control effect
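Steps: HFFs plated, 16 h 37C; compounds added; HCMV-luciferase added to MOI 1 PFU/cell; 72 h 37C; OneGlo reagent, 5 min room temperature; luminescence read, normalized to controls.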
FMDV antiviral: antivirals against foot and mouth disease virus; FMDV antiviral cell-based qHTS; Potency, µM (titrated, usually from 57.9 µM), without a hit: at the highest dose activity change, negative = inhibition, most hits filed as inhibitors; 410,000 compounds, 1.2% hits; calls by dose curve; tested in HEK293T cells; also: read-out not given here; potency is read from the fitted curve at half-maximal effect; % is scaled to controls: 0 for no effect and ±100 for the full control effect; nearly all actives have a fitted effect of over 45% in size
HCV inhibitor: blocks hepatitis C virus; Huh7.5.1 HCVcc-Cre infection, luciferase reporter, 44 h; Potency, µM (top dose mostly 41.8 µM), for the others: at the top dose activity change, negative = inhibition, hits mostly inhibitors; 340,000 compounds, 3.4% hits; AID 651820; active = well fitted inhibition curve with a large enough effect; inconclusive = small, poorly fitted or top-dose-only effect, or another doubt; inactive = no such curve, though single readings can be large or run the other way; also: potency is read from the fitted curve at half-maximal effect; % is scaled to controls: 0 for no effect and ±100 for the full control effect
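After 44 h co-culture of compound, cells and HCVcc-Cre (~0.5 moi), substrate is added for 15 min at room temperature and luciferase measured over 15 sec. Cells were seeded at 1,000/well and pre-cultured 4 h.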
SARS PLpro yeast: blocks SARS-CoV papain-like protease in a yeast assay | AID 485353 | Potency, µM (titrated, usually from 32.9 µM), for the others: at the top dose activity, positive = growth rescue, usual class: activators | S. cerevisiae expressing SARS-CoV PLpro, growth rescue | 330,000 compounds, 0.19% hits; calls by dose curve; also: potency is read from the fitted curve at half-maximal effect; 0% is about no effect; nearly all actives have a fitted effect of over 55% in size
MARV entry inh: inhibitors of Marburg virus binding or cell entry; AID 540276; Potency, µM (doses to about 37.8 µM), inactives show top-dose activity change, negative = inhibition, hits mostly inhibitors; Marburg virus pseudotyped entry inhibition, cell reporter; 300,000 compounds, 1.8% hits; calls by dose curve; tested in HEK293 cells; also: potency is read from the fitted curve at half-maximal effect; % is scaled to controls: 0 for no effect and ±100 for the full control effect
Active calls of the source: *; ! = repeats disagree; [ ] = remark or other dose.

How did Cc1ccccc1NC(=NCCCN1CC1)Nc1ccccc1C do in these assays?
LASV entry inh: 13µM*; HCMV inh: -77*; FMDV antiviral: -10%; HCV inhibitor: inconclusive; MARV entry inh: 2.2µM*

Results for O=C(Nc1cc(S(=O)(=O)Nc2ccc(Cl)cc2)ccc1N1CCCCC1)c1ccc(F)cc1 ?
LASV entry inh: inconclusive; HCMV inh: -64*; FMDV antiviral: 26%; HCV inhibitor: 7.1µM*; SARS PLpro yeast: -5%; MARV entry inh: inconclusive

How did COc1ccccc1C1CN(CCNC(=O)c2ccc3c(c2)OCCO3)Cc2ccccc2O1 (stereo not drawn) do in these assays?
FMDV antiviral: -5%

What do the screens show for `CCCC(=O)NCCc1cc2c(C)ccc(C)c2[nH]c1=O`?
LASV entry inh: 12%; HCMV inh: inconclusive; FMDV antiviral: -13%; HCV inhibitor: 0%; SARS PLpro yeast: -6%; MARV entry inh: -19%

What do the screens show for `CCc1ccc2nc(N(CCCN(C)C)C(=O)c3ccc(S(=O)(=O)N4CCCc5ccccc54)cc3)sc2c1`?
LASV entry inh: 13µM*; HCMV inh: -89*; FMDV antiviral: inconclusive; HCV inhibitor: inconclusive; SARS PLpro yeast: -2%; MARV entry inh: inconclusive

How did O=C(/C=C/c1ccc(O)cc1)c1ccccc1O do in these assays?
FMDV antiviral: -32%

What do the screens show for `CC1CCN(C(=O)Cn2c3ccccc3c3nc4n(c(=O)c32)CCCS4)CC1`?
LASV entry inh: -16%[46.1 µM]; HCMV inh: -61*; FMDV antiviral: -16%; HCV inhibitor: 8%; SARS PLpro yeast: 0%; MARV entry inh: 12%[46.1 µM]

Results for Cc1cc(=O)[nH]c(N2CCOCC2)n1 ?
LASV entry inh: 16%; HCMV inh: -20; FMDV antiviral: -6%; HCV inhibitor: 5%; SARS PLpro yeast: 0%; MARV entry inh: 2%[46.1 µM]

Results for O=C(c1ccc(CSc2ccc(Cl)cc2)cc1)N1CCOCC1 ?
HCMV inh: -30; FMDV antiviral: 1%; HCV inhibitor: inconclusive; SARS PLpro yeast: -1%

What do the screens show for `COc1cccc(-c2nc(CS(=O)(=O)CC(=O)NCc3cccc(Cl)c3)c(C)o2)c1`?
LASV entry inh: 2%[46.1 µM]; HCMV inh: -4; FMDV antiviral: -6%; MARV entry inh: -19%[46.1 µM]

Results for CCCS(=O)(=O)N1CCN=C1SCc1cccnc1 ?
LASV entry inh: -4%; HCMV inh: -62*; FMDV antiviral: 10%; HCV inhibitor: 5%; SARS PLpro yeast: 1%; MARV entry inh: 16%[46.1 µM]

How did O=C(CC1Nc2c3ccccc3nc(=S)n2C1=O)NC1CCCCC1 (stereo not drawn) do in these assays?
HCMV inh: -64*; SARS PLpro yeast: 0%

Results for CCOc1ccc(C(=O)c2oc3ccccc3c2NC(=O)c2cc(-c3ccc(C)cc3)on2)cc1 ?
LASV entry inh: 16%[46.1 µM]; HCMV inh: -19; FMDV antiviral: -26%; MARV entry inh: -1%[46.1 µM]

How did NC(=O)CC(NC(=O)c1ccccc1)c1ccc(N2CCC(Cc3ccccc3)CC2)c([N+](=O)[O-])c1 (stereo not drawn) do in these assays?
HCMV inh: -67*; FMDV antiviral: inconclusive; HCV inhibitor: inconclusive; SARS PLpro yeast: 3%

How did COc1cccc(Nc2ccc3cc(S(=O)(=O)N4CCC(C)CC4)ccc3n2)c1 do in these assays?
LASV entry inh: -29%[46.1 µM]; HCMV inh: -87*; FMDV antiviral: -15%

Results for COc1ccc2c(c1)C(n1ccc3ccccc31)C(=O)N2Cc1ccc(C(C)C)cc1 (stereo not drawn) ?
HCMV inh: 18

Results for C=CCc1cccc(/C=N/NC(=O)c2ccccc2OC)c1O ?
LASV entry inh: -8%; HCMV inh: -97*; FMDV antiviral: 44%; HCV inhibitor: inconclusive; SARS PLpro yeast: -3%; MARV entry inh: inconclusive

How did CC(=O)Nc1ccc(SCc2ncc(-c3ccccc3)o2)cc1 do in these assays?
LASV entry inh: -26%[46.1 µM]; HCMV inh: 57; FMDV antiviral: 16%; HCV inhibitor: -28%; SARS PLpro yeast: -3%; MARV entry inh: inconclusive

What do the screens show for `CCN(C(=O)Cn1c(=O)oc2cc(S(=O)(=O)N3CCCC3)ccc21)c1cccc(C)c1`?
LASV entry inh: -1%[46.1 µM]; HCMV inh: -18; FMDV antiviral: inconclusive; MARV entry inh: inconclusive

Results for Cc1nc(Oc2ccc(S(=O)(=O)N3CCOCC3)cc2Cl)c2c3c(sc2n1)CCCC3 ?
LASV entry inh: inconclusive; HCMV inh: -33; FMDV antiviral: 0%; HCV inhibitor: -7%; SARS PLpro yeast: 11%; MARV entry inh: inconclusive

Results for O=C(Nc1ccc(-c2cn3cccnc3n2)cc1)c1ccccc1F ?
LASV entry inh: 8%[46.1 µM]; HCMV inh: 8; FMDV antiviral: 21%

How did COC(=O)c1c(-c2ccc(C)cc2)csc1NC(=O)c1c(-c2ccccc2)noc1C do in these assays?
HCMV inh: -71*; HCV inhibitor: 7%; SARS PLpro yeast: 2%; MARV entry inh: 7%

Results for CCCC[C@@H]1Cc2[nH][nH]c(=O)c2[C@H](c2cccc3ccccc23)O1 ?
HCMV inh: -33; FMDV antiviral: -13%

How did Cc1cc(C)nc(SCc2ccc(C(=O)NNC(=O)Nc3cccc(Cl)c3)cc2)n1 do in these assays?
LASV entry inh: 11µM*; HCMV inh: -31; FMDV antiviral: 8%; HCV inhibitor: 25µM*; SARS PLpro yeast: -3%; MARV entry inh: inconclusive

Results for O=C(Nc1ccccc1F)Nc1ccccc1Br ?
HCMV inh: -9; FMDV antiviral: 16%; HCV inhibitor: 7%; SARS PLpro yeast: -1%

Results for Cc1cccc(NCc2ccc(O)c3ncccc23)c1 ?
LASV entry inh: inconclusive; HCMV inh: -84*; FMDV antiviral: -21%; HCV inhibitor: 7.1µM*; SARS PLpro yeast: -1%; MARV entry inh: inconclusive

What do the screens show for `CCN(CC(=O)NCc1ccc(F)cc1)C(=O)COc1ccc(C)c(C)c1`?
LASV entry inh: -10%; HCMV inh: -65*; FMDV antiviral: 8%; HCV inhibitor: inconclusive; SARS PLpro yeast: 19%; MARV entry inh: 0%

How did CN1CCN(C2CN(CCc3ccccc3)S(=O)(=O)C2)CC1 (stereo not drawn) do in these assays?
LASV entry inh: -13%[46.1 µM]; HCMV inh: -40; FMDV antiviral: -18%

Results for CC1=C(C(=O)OCC2CCCO2)C(c2ccc(C)o2)C2=C(CC(c3ccc(F)cc3)CC2=O)N1 (stereo not drawn) ?
LASV entry inh: -25%; FMDV antiviral: 5%; HCV inhibitor: 8.9µM*; SARS PLpro yeast: -4%; MARV entry inh: 10µM*

How did CCOC(=O)c1cc(C)n(Cc2cccc(OC)c2OC)c1C do in these assays?
LASV entry inh: -14%; HCMV inh: -31; FMDV antiviral: inconclusive; HCV inhibitor: inconclusive; SARS PLpro yeast: -9%; MARV entry inh: -15%

How did Cc1cccc(N2CCN(C(=O)c3c(Cl)cnn3C)CC2)c1C do in these assays?
LASV entry inh: 11µM*; HCMV inh: 27; FMDV antiviral: inconclusive; HCV inhibitor: inconclusive; SARS PLpro yeast: -5%; MARV entry inh: inconclusive
